Assay results reported in ChEMBL document CHEMBL1157539, “Thousands of chemical starting points for antimalarial lead identification” (Nature, 2010).

Key:
Type in all cases: functional
Plasmodium falciparum [1] = assay: GSK_TCMDC: Inhibition of Plasmodium falciparum 3D7 in whole red blood cells, using parasite LDH activity as an index of growth. Test compounds present at 2uM
Plasmodium falciparum [2] = assay: GSK_TCMDC: Inhibition of Plasmodium falciparum Dd2 in whole red blood cells, using parasite LDH activity as an index of growth. Test compounds present at 2uM
HepG2 = assay: GSK_TCMDC: Percent inhibition of human HepG2 cell line. Test compounds present at 10uM.

| Structure (SMILES) | Inhibition (Plasmodium falciparum [1]) | Inhibition (Plasmodium falciparum [2]) | Inhibition (HepG2) |
| --- | --- | --- | --- |
| Nc1nc(N)c2c(Cc3ccc(Br)cc3)cccc2n1 | 99% | 20% | 28% |
| c1ccc(CN2CCc3cc4nccc(N5CCNCC5)c4cc32)cc1 | 100% | 99% | 9% |
| CCNc1cc(C(=O)N[C@@H](Cc2ccccc2)[C@H](O)CNC(C)(C)c2cccc(OC)c2)cc(N2CCCC2=O)c1.O=CO | 100% | 99% | 0% |
| CCCCc1ccc(NC(=O)Nc2cccc(CCNCc3ccccc3)c2)cc1.O=C(O)C(F)(F)F | 94% | 13% | 3% |
| Cc1cc(F)ccc1-c1nc(N(C)CCN(C)C(=O)N(C)c2ccccc2)nc2c1ccc(=O)n2-c1c(F)cccc1F.O=C(O)C(F)(F)F | 87% | 77% | 0% |
| Cc1ccc(CN2CCCN(Cc3ccc(C(=O)Nc4ccc(Cl)cc4)cc3)CC2)s1.O=C(O)C(F)(F)F | 85% | 5% | 53% |
| Cc1cc(NCCCN2CCCC2=O)n2c(nc3ccccc32)c1C#N | 93% | 48% | 4% |
| Cc1cc(N(C)C)nc(Nc2ccc(NC(=O)c3c(F)cccc3F)cc2)n1 | 94% | 45% | 50% |
| CC1CC(NCCCNc2cc(=O)c3ccccc3[nH]2)c2c(Cl)c(Cl)cc(Cl)c21 (stereo not given) | 87% | 52% | 6% |
| CC(C)(CNC(=O)[C@@H]1CCCN(CCOc2ccc(Cl)cc2)C1)c1nc(-c2ccc(Cl)c(O)c2)c(-c2ccncc2)[nH]1.Cl | 92% | 57% | 58% |
| O=C(NCCCCN1CCN(c2cccc3ccccc23)CC1)c1ccc(NC(=O)c2ccc(Cl)cc2)cc1 | 100% | 64% | 38% |
| CCOc1ccc(C(=O)Nc2nonc2-c2ccc(OC)c(OC)c2)cc1 | 95% | 42% | 7% |
| COc1ccc2nccc([C@@H](O)CN3CCC(NCc4ccc5c(c4)NC(=O)C(C)(C)O5)CC3)c2c1.O=C(O)C(=O)O | 100% | 70% | 6% |
| COc1ccc2ncc(F)c(CCN3C[C@H](CNCc4cc(C#N)c5c(c4)OCCO5)[C@H](O)C3)c2n1.Cl | 100% | 64% | 7% |
| COc1ccc2cc(CNCCCCCCNCc3ccc4cc(OC)ccc4c3)ccc2c1.CS(=O)(=O)O | 100% | 92% | 100% |
| O=C(/C=C/c1ccc(Cl)cc1)NCCCCCN1CCCC(C(=O)Nc2ccc(F)c(Cl)c2)C1 (stereo not given) | 94% | 6% | 27% |
| C=CCOc1ccc2ccccc2c1CNCCCCCCNCc1c(OCC=C)ccc2ccccc12.CS(=O)(=O)O | 100% | 98% | 99% |
| CCOc1ccc(Br)cc1/C=C/C(=O)Nc1ccc(C2CCN(C)CC2)cc1 | 100% | 71% | 30% |
| CCC(=O)Nc1ccc(Nc2nc(C)cc(N3CCCC3)n2)cc1 | 91% | 2% | 34% |
| NCC1CCCN1Cc1ccc(-c2ccc(-c3nc4cc(F)ccc4[nH]3)cc2)cc1.O=C(O)C(F)(F)F (stereo not given) | 100% | 100% | 31% |

| Structure (SMILES) | Inhibition (Plasmodium falciparum [1]) | Inhibition (Plasmodium falciparum [2]) | Inhibition (HepG2) |
| --- | --- | --- | --- |
| CC(=O)Nc1ccc(-c2nc3ccc(-c4nc5ccc(NC(C)=O)cc5[nH]4)cc3[nH]2)cc1 | 99% | 99% | 0% |
| O=C(/C=C/c1ccc(Cl)c(Cl)c1)N1CCC(CCCN2CCC(c3c[nH]c4ccc(O)cc34)CC2)CC1 | 100% | 99% | 60% |
| Cn1nc(-c2cccc(CN[C@@H]3CCc4ccc(O)cc43)c2)c2cnc(NC3CCCC3)nc21 | 100% | 76% | 6% |
| COc1ccc2nc(N3CCNCC3)nc(NCCCc3ccccc3)c2c1.Cl | 100% | 43% | 31% |
| COC(=O)c1cccc(NC(=O)NCCNc2ccnc(Nc3ccc(F)cc3)n2)c1 | 93% | 5% | 10% |
| COc1ccc(CNc2nc(Nc3cccc(C#N)c3)nc(Nc3cccc(C#N)c3)n2)cc1Cl | 100% | 83% | 0% |
| Cc1cccc2nc(-c3ccc(-c4cccc(CNCCCNS(C)(=O)=O)c4)cc3)[nH]c12.O=C(O)C(F)(F)F | 99% | 5% | 5% |
| COCCN1CCN(Cc2ccc(-c3ccc(-c4nc5cccc(C)c5[nH]4)s3)cc2)CC1.O=C(O)C(F)(F)F | 95% | 52% | 32% |
| O=C(Nc1cccc(Cl)c1Cl)NC1CCN(Cc2cccc(O)c2)CC1.O=C(O)C(F)(F)F | 98% | 1% | 1% |
| CS(=O)(=O)CCNCc1ccc(-c2cc3c(Nc4ccc(OCc5cccc(F)c5)c(Cl)c4)ncnc3s2)[nH]1 | 99% | 95% | 5% |
| COc1cccc(CN2CCC(C(=O)Nc3ccc(-c4nc5ccccc5[nH]4)cc3)CC2)c1 | 100% | 84% | 9% |
| Cc1ncccc1C(=O)Nc1cccc(-c2cccc(-c3nc4cc(C(F)(F)F)ccc4[nH]3)c2)c1 | 96% | 30% | 34% |
| COc1cc2c(cc1OC)C(C(=O)c1ccccc1)=NCC2.Cl | 85% | 62% | 19% |
| Cl.Fc1ccccc1COc1ccc(Nc2ncnc3ccc(-c4nnc(C(F)(F)F)o4)cc23)cc1Cl | 100% | 46% | 7% |
| O=C(Nc1ccc2c(c1)CCN2C1CCN(Cc2cc(F)cc(F)c2F)C1)c1ccco1 (stereo not given) | 96% | 95% | 0% |
| COc1cc(-c2cc(-c3ccc(S(C)(=O)=O)cc3)cnc2N)ccc1O | 97% | 97% | 37% |
| NC(=O)c1ccccc1Nc1nc(Nc2cc[nH]n2)ncc1Cl | 96% | 93% | 67% |
| COc1ccc(CCN(C)CCCN2CCC(NC(=O)c3cccc4c(=O)c5ccccc5sc34)CC2)cc1OC.O=C(O)C(=O)O | 97% | 79% | 67% |
| Cc1cc(-c2ccc(NC(=O)N3CCc4cc(Cl)c(N5CCN(C)CC5)cc43)cc2)ccc1C#N | 100% | 83% | 100% |
| CNC(=O)c1cc(S(=O)(=O)Nc2ccc(OC)cc2)cs1 | 95% | 48% | 11% |

| Structure (SMILES) | Inhibition (Plasmodium falciparum [1]) | Inhibition (Plasmodium falciparum [2]) | Inhibition (HepG2) |
| --- | --- | --- | --- |
| COc1cccc(CNC(=O)NC2CCN(c3ccnc(Nc4cc(OC)c(OC)c(OC)c4)n3)C2)c1 (stereo not given) | 93% | 84% | 15% |
| Cc1cc(-c2cnc(N)c(-c3ccc(N4CCN(C)CC4)cc3)c2)cc(C)c1O | 100% | 99% | 3% |
| CCn1c(-c2nonc2N)nc2c(C#CC(C)(C)O)ncc(OCCNCCc3ccc(OC)cc3)c21.O=C(O)C(F)(F)F | 91% | 44% | 4% |
| CCCCN1CC[C@@H](CCC(O)c2cc(OCCC)nc3ccc(OC)cc23)[C@@H](CC)C1.O=C(O)C(=O)O (stereo not given in full) | 100% | 99% | 23% |
| CCCCNCc1ccc(-c2nc(CN(Cc3ccc(Cl)c(Cl)c3)S(=O)(=O)c3ccc(NC(C)=O)cc3)cs2)cc1.O=C(O)C(F)(F)F | 96% | 20% | 30% |
| Nn1c(=O)oc2ccc(Cl)cc2c1=O | 97% | 96% | 4% |
| CCCCCCN1CCC(CNCc2cccc(Cl)c2)CC1.O=C(O)C(F)(F)F | 85% | 13% | 8% |
| Cc1nc(-c2ccc(-c3ccc(NC(=O)c4coc5ccc(N6CC(C)NC(C)C6)cc45)cc3)c(C)c2)no1.Cl (stereo not given) | 100% | 88% | 1% |
| O=C(N[C@H]1CCN(CCc2ccc(O[C@H]3CCNC3)c(Br)c2)C1)c1ccc(Cl)c(Cl)c1.O=C(O)C(F)(F)F | 100% | 0% | 28% |
| CCOC(=O)c1nc(-c2ccc(-c3ccccc3)cc2)[nH]c1N.Cl | 98% | 2% | 0% |
| Cn1cnnc1Sc1ccc(CN2CCOc3ccc(C4=CCCCC4)cc3C2)o1 | 98% | 97% | 1% |
| O=C(COc1ccc(F)cc1)NC1CCN(c2ccnc3cc(Cl)ccc23)C1.O=C(O)C(F)(F)F (stereo not given) | 100% | 100% | 24% |
| Cl.NC(=O)c1ccccc1Nc1nc(Nc2cccc(N3CCN(CCO)CC3)c2)ncc1Cl | 95% | 98% | 93% |
| Cc1cc(N2CCOCC2)nc2ccc(NC(=O)c3ccc(Cl)c([N+](=O)[O-])c3)cc12 | 98% | 15% | 12% |
| CC1CN(c2cnn(Cc3cccc(NC(=O)Nc4ccc(-c5ccccc5)cc4)c3)c(=O)c2Cl)CC(C)N1.O=C(O)C(F)(F)F (stereo not given) | 100% | 67% | 6% |
| CNC(=O)c1ccccc1Nc1nc(Nc2cccc(CS(C)(=O)=O)c2)ncc1C.O=CO | 97% | 95% | 74% |
| O=C(Nc1ccc(Cn2ncc(N3CCCNCC3)c(Cl)c2=O)cc1)Nc1cc(Cl)cc(Cl)c1.O=C(O)C(F)(F)F | 91% | 17% | 3% |
| COc1ccccc1NC(=O)OC(COc1ccc(N)cc1)CN1CC=C(c2ccccc2)CC1.O=C(O)C(F)(F)F (stereo not given) | 90% | 81% | 16% |
| Cc1noc(C)c1-c1ccc2c(Nc3ccc([N+](=O)[O-])cc3)c(C(N)=O)cnc2c1.Cl | 100% | 98% | 4% |
| O=C(NC1CCC(N2CCCC(OCc3ccccc3)C2)CC1)c1cc2ccccc2[nH]1 (stereo not given) | 94% | 11% | 38% |
